Screening data: PubChem, several laboratories
Only some compounds are listed: those with a hit (about 1.8% of all), similar ones and a draw of the others.
EP2 mod = modulates human prostaglandin E2 receptor EP2 signaling | EP2-expressing cells, cAMP HTRF FRET, PGE2 co-stimulation | induction, % at 25 µM | hit rate 0.83% among 260,000;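 active means compounds whose cAMP rise, as percent of the full-agonist control response, exceeds 60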;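 further: rat C6 glioma line stably carrying human EP2 under a CMV promoter; the protocol text gives 20 µM as final concentration; 100% = response of wells given 1 µM PGE2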
PERK inhibitor = inhibitors of human PERK kinase; inhibition, % at 5.6 µM; AID 1416; CHO PERK-DD fusion, SEAP luminescence translation reporter; Q9NZJ5; hit rate 0.17% among 220,000;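 active means inhibition above the mean inhibition of all tested compounds plus 3 SD, set separately per screening campaign, cut at about 2.9% in these data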;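 further: PERK kinase domain activated by AP20187 dimerizer at 100 nM; 0% = DMSO with dimerizer and 100% = rapamycin at 8.4 µM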
Target sequence (Q9NZJ5 whole entry, looked up, the tested form may be a part): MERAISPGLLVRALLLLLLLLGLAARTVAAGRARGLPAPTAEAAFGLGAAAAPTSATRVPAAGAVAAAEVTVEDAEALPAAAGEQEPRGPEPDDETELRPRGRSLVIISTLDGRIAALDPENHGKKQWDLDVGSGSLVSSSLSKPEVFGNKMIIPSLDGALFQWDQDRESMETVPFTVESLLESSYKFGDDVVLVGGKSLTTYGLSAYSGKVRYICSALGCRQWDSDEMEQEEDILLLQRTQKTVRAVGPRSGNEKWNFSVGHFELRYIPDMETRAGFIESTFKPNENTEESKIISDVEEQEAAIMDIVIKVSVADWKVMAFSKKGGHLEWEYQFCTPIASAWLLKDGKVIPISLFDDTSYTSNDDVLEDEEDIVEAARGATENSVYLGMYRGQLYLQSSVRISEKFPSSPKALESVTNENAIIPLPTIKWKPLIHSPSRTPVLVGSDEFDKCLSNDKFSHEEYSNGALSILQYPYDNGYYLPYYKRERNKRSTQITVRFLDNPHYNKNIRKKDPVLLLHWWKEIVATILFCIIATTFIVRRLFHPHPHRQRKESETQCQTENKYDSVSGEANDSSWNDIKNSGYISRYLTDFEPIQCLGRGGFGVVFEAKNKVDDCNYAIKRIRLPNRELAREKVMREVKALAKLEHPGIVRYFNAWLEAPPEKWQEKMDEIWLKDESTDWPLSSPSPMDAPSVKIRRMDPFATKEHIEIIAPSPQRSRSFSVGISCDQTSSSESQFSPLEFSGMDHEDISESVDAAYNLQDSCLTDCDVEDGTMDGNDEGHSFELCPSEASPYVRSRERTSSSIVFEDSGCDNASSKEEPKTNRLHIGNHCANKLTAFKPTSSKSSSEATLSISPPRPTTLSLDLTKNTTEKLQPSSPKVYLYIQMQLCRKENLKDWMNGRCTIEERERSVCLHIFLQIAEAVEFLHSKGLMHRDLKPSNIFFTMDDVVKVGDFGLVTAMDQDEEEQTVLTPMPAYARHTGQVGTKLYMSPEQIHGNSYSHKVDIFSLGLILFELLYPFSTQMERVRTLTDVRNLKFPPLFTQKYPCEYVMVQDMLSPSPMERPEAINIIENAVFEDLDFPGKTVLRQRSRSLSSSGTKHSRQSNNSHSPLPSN
eIF4E 4G PPI = blocks eIF4E binding to eIF4G; P63073+Q04637; TR-FRET eIF4E-eIF4GI(517-606) binding, 2 h; inhibition, % at 21.7 µM; hit rate 0.37% among 220,000; AID 782;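 active means inhibition above about 30%, limit read from the data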;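 further: 0% = full FRET control wells and 100% = background wells lacking eIF4GI fragment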
PGE2 EP2 inh = EP2 receptor (human) inhibition; P43116; C6 glioma cells expressing human EP2, cAMP TR-FRET; cells stimulated with saturating PGE2; inhibition, % at 25 µM; hit rate 0.52% among 260,000; AID 1422;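 active means percent inhibition above 40 after rounding to a whole number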;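 further: rat C6 glioma host cells with rolipram phosphodiesterase inhibitor present; the protocol text gives 20 µM as final concentration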
* hit, by the source's call; ! = a repeat was not active.

What do the screens show for `CCCCC(CC)CN=C(N)NC(N)=NCCCCCCN=C(N)NC(N)=NCC(CC)CCCC` (centres undefined)?
EP2 mod: -15; PGE2 EP2 inh: 71*

Results for CCOC(=O)c1cc(-c2ccc(OC)cc2)nn1-c1ccccc1C(=O)O ?
EP2 mod: 18; PERK inhibitor: -1; eIF4E 4G PPI: 34*; PGE2 EP2 inh: 8

Results for Cc1cccc(NC(=O)C2CC(=O)N(c3ccc(F)cc3)C2)n1 (centres undefined) ?
EP2 mod: -28; PGE2 EP2 inh: 9

How did CC(C)C(Sc1nc(-c2ccccc2)cc(-c2ccccc2)c1C#N)C(=O)O (centres undefined) do in these assays?
EP2 mod: 62*; PERK inhibitor: 1; eIF4E 4G PPI: 4; PGE2 EP2 inh: 10

What do the screens show for `CCCSc1nc2c(c(=O)[nH]c(=O)n2C)n1C/C=C(/C)Cl`?
EP2 mod: 59; PGE2 EP2 inh: 12

How did CCCn1c(=O)c(C(=O)Nc2ccc(OCC)cc2)c(O)c2ccccc21 do in these assays?
EP2 mod: 3; PGE2 EP2 inh: 3

Results for COc1ccc2[nH]c(=O)c(CN(Cc3ccco3)C(c3nnnn3C3CCCC3)C(C)C)cc2c1 (centres undefined) ?
EP2 mod: 46; PGE2 EP2 inh: 6

What do the screens show for `CC(=O)c1ccc(NC(=O)CSc2ccsc2[N+](=O)[O-])cc1`?
EP2 mod: -11; PERK inhibitor: 0; eIF4E 4G PPI: 32*; PGE2 EP2 inh: 9

What do the screens show for `O=C(O)c1ccccc1/C=N/N=C1c2ccccc2-c2ccccc21`?
EP2 mod: -34; PGE2 EP2 inh: 12

Results for O=C(O)c1cc(S(=O)(=O)N2CCOCC2)ccc1N1CCCCC1 ?
EP2 mod: 21; PERK inhibitor: 1; eIF4E 4G PPI: 3; PGE2 EP2 inh: 4

Results for CN1CCN(CCCBr)CC1 ?
EP2 mod: 28; PGE2 EP2 inh: 41*

What do the screens show for `CCN1/C(=C/c2ccc3cc(OC)ccc3[n+]2CC)Sc2cc(C)ccc21`?
EP2 mod: -94; PGE2 EP2 inh: 64*

Results for O=C(Nc1ccc(N2CCN(C(=O)c3ccc(Cl)cc3)CC2)cc1)c1ccc([N+](=O)[O-])o1 ?
EP2 mod: -50; PERK inhibitor: 0; eIF4E 4G PPI: -6; PGE2 EP2 inh: 121*

Results for Cc1cc(C(F)F)n2nc(C(=O)Nc3sc4c(c3C(=O)OC(C)C)CCCC4)nc2n1 ?
EP2 mod: 67*; PGE2 EP2 inh: 13

What do the screens show for `COc1ccc(S(=O)(=O)N2CCC(C(=O)Nc3cccc(C)c3C)CC2)cc1OC`?
EP2 mod: -2; PGE2 EP2 inh: 10

How did COc1ccccc1NC(=O)c1ccc2c(c1)N(Cc1cc(C)ccc1C)C(=O)C(C)(C)O2 do in these assays?
EP2 mod: 64*; PGE2 EP2 inh: 15

Results for CCC(Sc1nc(-c2ccccc2)cc(=O)[nH]1)C(=O)O (centres undefined) ?
EP2 mod: 0; PERK inhibitor: 3.0*; eIF4E 4G PPI: 3; PGE2 EP2 inh: 11

Results for CCn1c(COc2cccc(C)c2)nnc1SCC(=O)N1CCCc2ccccc21 ?
EP2 mod: 9; PGE2 EP2 inh: 7

What do the screens show for `CC(=O)c1c(C)[nH]c(C(=O)Nc2nc(-c3ccc(Cl)cc3)cs2)c1C`?
EP2 mod: -52; PERK inhibitor: 0; eIF4E 4G PPI: 16; PGE2 EP2 inh: 41*

Results for CC(C)Sc1nc2c(c(=O)n(C)c(=O)n2C)n1Cc1ccccc1Cl ?
EP2 mod: 62*; PGE2 EP2 inh: 4

What do the screens show for `Cn1c(=O)c([N+](=O)[O-])c(Cl)c2ccccc21`?
EP2 mod: -33; PERK inhibitor: 1; eIF4E 4G PPI: -2; PGE2 EP2 inh: 95*

Results for S=C(Nc1cccc(Cl)c1Cl)N1CCC2(CC1)OCCO2 ?
EP2 mod: -21; PERK inhibitor: -1; eIF4E 4G PPI: 91*; PGE2 EP2 inh: -1

Results for Cn1c(=S)[nH]c2scc(-c3cccs3)c2c1=O ?
EP2 mod: -25; PERK inhibitor: -1; eIF4E 4G PPI: 4; PGE2 EP2 inh: 78*

What do the screens show for `CC[C@@]1(O)C(=O)OCc2c1cc1n(c2=O)Cc2cc3c(CN(C)C)c(O)ccc3nc2-1`?
EP2 mod: 22; PGE2 EP2 inh: 58*!

What do the screens show for `COC(=O)c1cc(=O)n(Cc2ccc3c(c2)OCO3)c(=Nc2ccc(F)c(Cl)c2)s1`?
EP2 mod: 26; PERK inhibitor: 2.9*; eIF4E 4G PPI: 9; PGE2 EP2 inh: 9
